Laboratory results: PubChem BioAssay (NCI)
The panel holds about 83,000 compounds, 20% with a hit somewhere; the sample as a whole holds those more often.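 How to read the values: 0–100, growth inhibition (40 = 60% inhibited); 0, no net growth; -100 to 0, cell death (-40 = 40% of starting cells died; -100 = all dead).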 Activity calls are given as the source filed them. Rule for the calls: active = growth percent below 10; inactive = the rest.

Assays:
Assay in all cases: NCI-60 one-dose screen, 48 h (100 = growth as untreated, 0 = no growth, -100 = all killed)
Conditions in all cases: 10 µM unless noted
HCT-15 colon = test system: HCT-15 colon
HT29 colon = test system: HT29 colon
SNB-75 CNS = test system: SNB-75 CNS
SNB-19 CNS = test system: SNB-19 CNS
U251 CNS = test system: U251 CNS
PC-3 prostate = test system: PC-3 prostate
SK-MEL-5 melanoma = test system: SK-MEL-5 melanoma
UACC-62 melanoma = test system: UACC-62 melanoma
LOX IMVI melanoma = test system: LOX IMVI melanoma
SK-MEL-28 melanoma = test system: SK-MEL-28 melanoma
SK-MEL-2 melanoma = test system: SK-MEL-2 melanoma
EKVX NSCLC = test system: EKVX NSCLC
SN12C renal = test system: SN12C renal
UO-31 renal = test system: UO-31 renal
TK-10 renal = test system: TK-10 renal
ACHN renal = test system: ACHN renal
A498 renal = test system: A498 renal
CCRF-CEM leukemia = test system: CCRF-CEM leukemia
MOLT-4 leukemia = test system: MOLT-4 leukemia
CAKI-1 renal = test system: CAKI-1 renal

Measured: growth

NC(N)=Nc1ccc(Oc2cccc(NC(N)=Nc3ccc(Br)cc3)c2)cn1
active: LOX IMVI melanoma 0.0918%
inactive: HCT-15 colon 85.4% | HT29 colon 59.7% | SNB-75 CNS 68.6% | SNB-19 CNS 18.8% | U251 CNS 43.1% | PC-3 prostate 38.2% | SK-MEL-5 melanoma 35.6% | UACC-62 melanoma 63.2% | SK-MEL-28 melanoma 82.9% | SK-MEL-2 melanoma 84.3% | EKVX NSCLC 62% | SN12C renal 20.6% | UO-31 renal 85% | TK-10 renal 69.1% | ACHN renal 95.5% | A498 renal 64.3% | CCRF-CEM leukemia 58.5% | MOLT-4 leukemia 65%

O=C(NNc1nc2cc(F)c(F)cc2n2c(CN3CC4CNCC4C3)ccc12)c1cnccn1 (stereo not given)
active: SK-MEL-5 melanoma 0.703% | UACC-62 melanoma -1.09% | LOX IMVI melanoma 2.25% | CCRF-CEM leukemia 9.82% | MOLT-4 leukemia 7%
inactive: HCT-15 colon 23% | HT29 colon 26.3% | SNB-75 CNS 60% | SNB-19 CNS 25.9% | U251 CNS 22.4% | PC-3 prostate 22% | SK-MEL-28 melanoma 27.4% | SK-MEL-2 melanoma 29.2% | EKVX NSCLC 19.5% | SN12C renal 22.1% | UO-31 renal 14.1% | TK-10 renal 33.4% | A498 renal 35.1%

C=C(C=O)[C@@H]1CC[C@]2(C)[C@H](C(=O)C=C3[C@H]4C[C@](C)(C(=O)OC)CC[C@]4(C)CC[C@]32C)[C@@]1(C)CCC#N
active: HCT-15 colon -45.3% | HT29 colon -5.25% | U251 CNS 2.98% | SK-MEL-5 melanoma -88% | UACC-62 melanoma -19% | LOX IMVI melanoma -83.2% | SK-MEL-28 melanoma -38.3% | SK-MEL-2 melanoma -22.3% | UO-31 renal -91.5% | CAKI-1 renal 7.53% | MOLT-4 leukemia 0.0515%
inactive: SNB-75 CNS 66.1% | SNB-19 CNS 30.7% | PC-3 prostate 11.2% | EKVX NSCLC 47.7% | SN12C renal 12.8% | TK-10 renal 48.9% | A498 renal 115% | CCRF-CEM leukemia 10.2%

CC1(C)CC[C@]2(C(=O)N3CCOCC3)CC[C@]3(C)C(=CC[C@@H]4[C@@]5(C)C/C(=C/c6ccco6)C(=O)C(C)(C)[C@@H]5CC[C@]43C)[C@@H]2C1
inactive: HCT-15 colon 81.5% | HT29 colon 82.7% | SNB-75 CNS 28.6% | SNB-19 CNS 100% | U251 CNS 101% | PC-3 prostate 60.3% | SK-MEL-5 melanoma 94.2% | UACC-62 melanoma 80.3% | LOX IMVI melanoma 63.9% | SK-MEL-28 melanoma 91.6% | SK-MEL-2 melanoma 103% | EKVX NSCLC 63.4% | SN12C renal 86% | UO-31 renal 49.9% | TK-10 renal 75.8% | CAKI-1 renal 37% | A498 renal 68.7% | MOLT-4 leukemia 52.3%

CCC1=Cc2cc(OC)ccc2OC12C=Cc1cc(OC)ccc1O2 (stereo not given)
active: HT29 colon -9.52% | UACC-62 melanoma 4.11% | LOX IMVI melanoma -5.73% | A498 renal 3.41%
inactive: HCT-15 colon 14.7% | SNB-75 CNS 24.5% | SNB-19 CNS 20.8% | U251 CNS 28.7% | PC-3 prostate 31.6% | SK-MEL-5 melanoma 16.8% | SK-MEL-28 melanoma 56.6% | SK-MEL-2 melanoma 52.5% | EKVX NSCLC 46.2% | SN12C renal 34.8% | UO-31 renal 53% | TK-10 renal 100% | ACHN renal 45% | CCRF-CEM leukemia 10.9% | MOLT-4 leukemia 11%

CNC1CCc2c(sc(NC(=O)c3ccc(C(C)(C)C)cc3)c2C(N)=O)C1 (stereo not given)
active: HCT-15 colon 4.54% | HT29 colon -0.193% | U251 CNS 3.54% | LOX IMVI melanoma -88.1% | MOLT-4 leukemia 0.786%
inactive: SNB-75 CNS 78.8% | SNB-19 CNS 55.6% | PC-3 prostate 40% | SK-MEL-5 melanoma 83.6% | UACC-62 melanoma 60.5% | SK-MEL-28 melanoma 63.2% | SK-MEL-2 melanoma 72.8% | EKVX NSCLC 54.6% | SN12C renal 69.2% | UO-31 renal 79.5% | TK-10 renal 101% | CAKI-1 renal 42.4% | A498 renal 73.9% | CCRF-CEM leukemia 11.5%

Cc1occc1-c1nc2s/c(=C/c3ccc(-c4cc(C(F)(F)F)ccc4Cl)o3)c(=O)n2n1
inactive: HCT-15 colon 104% | HT29 colon 106% | SNB-75 CNS 97.5% | SNB-19 CNS 98.5% | U251 CNS 105% | PC-3 prostate 97.7% | SK-MEL-5 melanoma 99.7% | UACC-62 melanoma 93.8% | LOX IMVI melanoma 101% | SK-MEL-28 melanoma 112% | SK-MEL-2 melanoma 109% | EKVX NSCLC 100% | SN12C renal 98.4% | UO-31 renal 87.4% | ACHN renal 102% | CAKI-1 renal 89.2% | A498 renal 105% | CCRF-CEM leukemia 117% | MOLT-4 leukemia 113%

O=C(CSc1nc2ccccc2c(=O)n1-c1ccc(Cl)cc1)N/N=C/c1ccc(N2CCCCC2)cc1
inactive: HCT-15 colon 67.8% | HT29 colon 60.9% | SNB-75 CNS 79.9% | SNB-19 CNS 43.2% | U251 CNS 50.6% | PC-3 prostate 78.6% | SK-MEL-5 melanoma 97.9% | UACC-62 melanoma 73.5% | LOX IMVI melanoma 43.5% | SK-MEL-28 melanoma 84.8% | SK-MEL-2 melanoma 99.5% | EKVX NSCLC 82.1% | SN12C renal 62.4% | UO-31 renal 53% | TK-10 renal 103% | ACHN renal 17.4% | A498 renal 78.5% | CCRF-CEM leukemia 87% | MOLT-4 leukemia 92%

CC(=O)Nc1cccc(Nc2nc(N[C@H](C)c3ccccc3)c3ccccc3n2)c1
inactive: HCT-15 colon 41.5% | HT29 colon 41.1% | SNB-75 CNS 30.6% | SNB-19 CNS 74% | U251 CNS 74.4% | PC-3 prostate 45.5% | SK-MEL-5 melanoma 38.8% | UACC-62 melanoma 65.5% | LOX IMVI melanoma 45.6% | SK-MEL-28 melanoma 74.6% | SK-MEL-2 melanoma 73.6% | EKVX NSCLC 52% | SN12C renal 53.9% | UO-31 renal 40.5% | TK-10 renal 68.1% | CAKI-1 renal 35.8% | A498 renal 22.8% | MOLT-4 leukemia 16.8%

O=C(NNc1nc2cc(F)ccc2n2c(CN3CCCC3)ccc12)c1cnccn1
inactive: HCT-15 colon 23% | HT29 colon 24% | SNB-75 CNS 65% | SNB-19 CNS 25.2% | U251 CNS 19.8% | PC-3 prostate 21.4% | SK-MEL-5 melanoma 22.3% | UACC-62 melanoma 17.9% | SK-MEL-28 melanoma 30.8% | SK-MEL-2 melanoma 46% | SN12C renal 21% | UO-31 renal 18.7% | TK-10 renal 40.2% | ACHN renal 13.3%
active: LOX IMVI melanoma 3.56% | EKVX NSCLC 7.62% | A498 renal -1.87% | CCRF-CEM leukemia 6.67% | MOLT-4 leukemia 1.81%

Cc1c(Cl)cccc1S(=O)(=O)Nc1ccc2c(c1)C(=O)N(C1CCC(=O)NC1=O)C2=O (stereo not given)
inactive: HCT-15 colon 24% | HT29 colon 105% | SNB-75 CNS 77.4% | SNB-19 CNS 82.9% | U251 CNS 95.6% | PC-3 prostate 95.4% | SK-MEL-5 melanoma 100% | UACC-62 melanoma 98.4% | LOX IMVI melanoma 122% | SK-MEL-28 melanoma 97.8% | SK-MEL-2 melanoma 107% | EKVX NSCLC 91.2% | SN12C renal 89.4% | UO-31 renal 44% | TK-10 renal 75.2% | ACHN renal 108% | A498 renal 91.1% | CCRF-CEM leukemia 25.5%
active: MOLT-4 leukemia 3.6%

CCN(CC)c1ccc2c(c1)Oc1nc(N)c(C#N)c(N)c1C2Sc1ccc(C)cc1 (stereo not given)
active: HCT-15 colon -83.8% | HT29 colon -23.5% | SNB-75 CNS -82.3% | SNB-19 CNS -97.4% | U251 CNS -78.5% | PC-3 prostate -88.5% | SK-MEL-5 melanoma -96.4% | UACC-62 melanoma -88.5% | LOX IMVI melanoma -92.2% | SK-MEL-28 melanoma -94.5% | SK-MEL-2 melanoma -83.2% | EKVX NSCLC -97.2% | SN12C renal -69.7% | UO-31 renal -99.7% | ACHN renal -98.8% | CAKI-1 renal -97.9% | A498 renal -85.2% | CCRF-CEM leukemia -19.7% | MOLT-4 leukemia -14.2%

NC(N)=Nc1ccc(Oc2cccc(NC(N)=Nc3ccc(I)cc3F)c2)cc1
inactive: HCT-15 colon 86.9% | HT29 colon 62.5% | SNB-75 CNS 73.2% | SNB-19 CNS 20.7% | U251 CNS 47.4% | PC-3 prostate 27.5% | SK-MEL-5 melanoma 74% | UACC-62 melanoma 77.8% | LOX IMVI melanoma 48% | SK-MEL-28 melanoma 85.7% | SK-MEL-2 melanoma 85.9% | EKVX NSCLC 71.6% | SN12C renal 54.3% | UO-31 renal 95.7% | TK-10 renal 85.7% | ACHN renal 101% | A498 renal 86.8% | MOLT-4 leukemia 78.9%

N#Cc1cccc(NC(=O)c2cc(-c3ccc(F)cc3F)ccc2O)c1
active: HCT-15 colon 6.97% | SNB-75 CNS 3.99% | PC-3 prostate 9.28% | SK-MEL-5 melanoma -74.3% | UACC-62 melanoma -12.9% | LOX IMVI melanoma 1.22% | SK-MEL-2 melanoma 0.79% | SN12C renal 4.45% | UO-31 renal -14.2% | ACHN renal 5.79% | CAKI-1 renal -16.7% | A498 renal -33.1% | MOLT-4 leukemia 6.28%
inactive: HT29 colon 94.9% | SNB-19 CNS 11.4% | U251 CNS 10.9% | SK-MEL-28 melanoma 25% | EKVX NSCLC 10.3% | CCRF-CEM leukemia 20.1%

NC(N)=Nc1ccc(Oc2cccc(Oc3ccc(Cl)c(C(F)(F)F)c3)c2)cn1
inactive: SNB-75 CNS 73.3% | SK-MEL-5 melanoma 14.3% | UO-31 renal 49.7% | A498 renal 15.1%
active: HCT-15 colon -83.7% | HT29 colon -68.4% | SNB-19 CNS -84.5% | U251 CNS -82.2% | PC-3 prostate -93.8% | UACC-62 melanoma -77.5% | LOX IMVI melanoma -88.6% | SK-MEL-28 melanoma -29.4% | SK-MEL-2 melanoma -36.3% | SN12C renal -86.6% | TK-10 renal -27.1% | ACHN renal -99.7% | CAKI-1 renal 9.01% | CCRF-CEM leukemia -29.8% | MOLT-4 leukemia -48.7%

N#Cc1cnc2ccc(-c3cnc(N)nc3)cc2c1N1CCc2cc(F)c(Cl)cc21
active: HCT-15 colon 4.26% | PC-3 prostate 2.78% | SK-MEL-5 melanoma -92.3% | UACC-62 melanoma -17.2% | LOX IMVI melanoma 2.73% | SK-MEL-28 melanoma 7.06% | SK-MEL-2 melanoma -32.5% | UO-31 renal -6.05% | TK-10 renal -20.5% | ACHN renal 7.59% | CAKI-1 renal 5.2% | A498 renal -49.7% | CCRF-CEM leukemia 5.74% | MOLT-4 leukemia 0.22%
inactive: HT29 colon 11.4% | SNB-75 CNS 19.1% | SNB-19 CNS 12.2% | U251 CNS 10.3% | SN12C renal 15%
